ID4 binder – binders of human ID4 protein | P47928 | small molecule microarray, Flag-ID4 binding, fluorescence F/B | calls only | 1.2% of 31,000 active | AID 624137; call rule not given here;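 also: a binder raises fluorescence above local background on the spot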
Target sequence (P47928 whole entry, looked up): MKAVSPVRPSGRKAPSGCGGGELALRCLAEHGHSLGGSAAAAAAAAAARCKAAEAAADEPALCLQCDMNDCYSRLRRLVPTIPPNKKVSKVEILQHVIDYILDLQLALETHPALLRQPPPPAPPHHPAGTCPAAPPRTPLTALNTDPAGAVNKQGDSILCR
STK33 inh – inhibitors of human STK33 kinase; ADP-Glo luminescence, MBP substrate; 0.44% of 27,000 active; AID 2322; Q9BYT3; inhibition, % at 12.5 µM; in the data active = inhibition above about 20%
Target sequence (Q9BYT3 whole entry, looked up): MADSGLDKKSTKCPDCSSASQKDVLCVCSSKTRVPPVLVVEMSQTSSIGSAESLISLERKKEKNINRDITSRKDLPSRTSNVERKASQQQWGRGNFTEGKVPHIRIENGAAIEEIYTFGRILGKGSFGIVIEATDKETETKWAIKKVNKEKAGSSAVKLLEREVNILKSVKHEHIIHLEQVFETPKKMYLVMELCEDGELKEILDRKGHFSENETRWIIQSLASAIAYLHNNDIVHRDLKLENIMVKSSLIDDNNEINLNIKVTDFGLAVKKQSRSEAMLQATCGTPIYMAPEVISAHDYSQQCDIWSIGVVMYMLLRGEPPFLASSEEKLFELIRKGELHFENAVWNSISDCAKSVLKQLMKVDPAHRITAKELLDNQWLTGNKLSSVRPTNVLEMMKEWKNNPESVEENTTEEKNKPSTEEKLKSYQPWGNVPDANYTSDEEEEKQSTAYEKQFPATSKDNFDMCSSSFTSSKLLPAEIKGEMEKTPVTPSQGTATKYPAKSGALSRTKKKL
mut p53 react – restores mutant p53 pathway signaling in SW480 cells; SW480 PUMA-promoter luciferase, p53 mutant reactivation; activation, % at 9.98 µM; 1.5% of 28,000 active; AID 624151; in the data active = activation above about 52%
Each line names hits and unclear results; the compound was inactive in the other large screens. A selection: hits, their analogues and other compounds. The true share with any hit is near 2%.

NC(=O)c1c(NC(=O)Cn2c(=O)oc3ccccc32)sc2c1CCCC2	none
C[C@H]1CN([C@@H](C)CO)C(=O)c2cc(-c3ccc(C(=O)N(C)C)cc3)cnc2O[C@@H]1CN(C)C	none (no result: STK33 inh, mut p53 react)
C[C@H]1CN([C@@H](C)CO)C(=O)c2cc(-c3ccncc3)cnc2O[C@@H]1CN(C)C	ID4 binder active (no result: STK33 inh, mut p53 react)
Cc1ccc(-c2nc(SCC(=O)c3ccccc3)n[nH]2)cc1	none
COc1cc(C(=O)Nc2cc(-c3nc4ncccc4o3)ccc2C)ccc1OCc1ccc(Cl)cc1	none
COc1ccc(-c2cnc3c(c2)C(=O)N([C@H](C)CO)C[C@@H](C)[C@H](CN(C)Cc2ccccn2)O3)cc1	ID4 binder active (no result: STK33 inh)
CN(CC(=O)Nc1ccc(C(F)(F)F)cc1)S(=O)(=O)c1ccc(Br)cc1	none
Cc1ccc(NC(=O)COc2ccc(Cl)cc2Cl)c([N+](=O)[O-])c1	none
O=C(CNC(=O)c1cn(-c2ccccc2)nc1-c1ccccc1)c1ccccc1	mut p53 react 121
O=c1cc(-c2ccc(O)cc2)oc2cc(O)cc(O)c12	STK33 inh 54 (no result: ID4 binder, mut p53 react)
C[C@H](CO)N1C[C@H](C)[C@@H](CN(C)S(=O)(=O)c2cccs2)Oc2ccc(NC(=O)CCCN(C)C)cc2C1=O	ID4 binder active (no result: STK33 inh)
Cc1nonc1OCCNc1cc(N2CCOCC2)ccc1[N+](=O)[O-]	none
O=C(O)c1cc(O)c2c(c1)C(=O)c1cc(O)cc(O)c1C2=O	none (no result: ID4 binder, mut p53 react)
c1ccc(-c2nsc(NC3Cc4ccccc4C3)n2)cc1	mut p53 react 108.7 (no result: STK33 inh)
Cc1ccnc(SCC(=O)Nc2cccc(Cl)c2)n1	none
COc1ccc(C)cc1NC(=O)CN(C1CCCCC1)S(=O)(=O)c1ccc(Cl)cc1	none
CNCCNS(=O)(=O)c1cccc2cnccc12	STK33 inh 22
COCCNc1ncnc2c1cnn2-c1cccc(C)c1	mut p53 react 101
C[C@@H]1CCCCO[C@H](CN(C)S(=O)(=O)c2cccs2)[C@@H](C)CN([C@H](C)CO)C(=O)c2cc(NC(=O)CCC(F)(F)F)ccc2O1	none (no result: ID4 binder, mut p53 react)
Cc1ccc(NC(=O)CN(c2cccc(F)c2)S(C)(=O)=O)cc1Cl	none
Cc1ccc(NC(=O)CSc2nnc(-c3cccc4ccccc34)n2-c2ccccc2)c(C)c1	none
CNC[C@@H]1Oc2ncc(C3=CCCCC3)cc2C(=O)N([C@H](C)CO)C[C@@H]1C	none (no result: STK33 inh)
NCCCCCCNC(=O)[C@@H]1C[C@@H]2C(=O)NCC(=O)N2[C@@H]1c1cccc(OCCO)c1	ID4 binder active (no result: mut p53 react)
O=C(CC1CC1)Nc1ccc2c(c1)[C@@H]1C[C@H](CC(=O)NC3CCCC3)O[C@H](CO)[C@@H]1O2	ID4 binder active (no result: STK33 inh)
O=C(NCCC(c1ccc(F)cc1)c1ccco1)c1cccs1 (configuration not stated)	mut p53 react 50.4
Cc1ccc(O)c(N=Nc2ccccc2)n1	mut p53 react 103.0 (no result: STK33 inh)
C[C@@H]1CN([C@@H](C)CO)C(=O)c2cccc(NC(=O)c3cnccn3)c2O[C@@H]1CN(C)C(=O)Nc1ccccc1	none (no result: STK33 inh)
Cc1ccc(C2=NN(C(=O)CCC(=O)O)C(c3ccc(F)cc3)C2)cc1 (configuration not stated)	none
COc1cc2occ(-c3ccc(O)cc3)c(=O)c2c(OC)c1O	none (no result: ID4 binder, mut p53 react)
CCCC[C@H]1OB(O)C[C@H]2C1=C(COc1ccccc1)Cn1c(=O)n(-c3ccccc3)c(=O)n12	ID4 binder active (no result: STK33 inh, mut p53 react)
CCc1ccc(OCC(=O)Nc2ccc3oc(-c4ccccc4)nc3c2)cc1	mut p53 react inconclusive
CCC(C)[C@H]1C(=O)O[C@H](C(C)C)C(=O)N(C)[C@@H](C(C)C)C(=O)O[C@H](C(C)C)C(=O)N(C)[C@@H](C(C)C)C(=O)O[C@H](CC(C)C)C(=O)N1C (some centres not stated)	none (no result: ID4 binder, mut p53 react)
COC(=O)CN(c1cc(Cl)cc(Cl)c1)S(=O)(=O)c1ccccc1	none
CC1CCc2c(sc3ncnc(SCC(=O)Nc4cccc(Cl)c4Cl)c23)C1 (configuration not stated)	none
O=C(/C=C/c1ccc(O)cc1)NCCc1ccc(O)cc1	none (no result: ID4 binder)
C[C@@H]1CN([C@H](C)CO)C(=O)c2cc(C#CCN(C)C)cnc2O[C@H]1CN(C)C(=O)c1cccnc1	ID4 binder active (no result: STK33 inh)
CSc1cccc(NC(=O)CSc2nnc(-c3cccc(C)c3)n2C)c1	none
COc1cccc(-c2cnc3c(c2)C(=O)N([C@H](C)CO)C[C@@H](C)[C@H](CN(C)Cc2cccnc2)O3)c1	ID4 binder active (no result: STK33 inh)
O=C(CSC1CC(=O)N(c2ccccc2)C1=O)Nc1ccccc1F (configuration not stated)	none
Cc1cc(OCC(=O)Nc2cccc(-c3nc4ccccc4o3)c2C)cc(C)c1Cl	none
COc1ccc([N+](=O)[O-])cc1NC(=O)CCN1CCN(c2cccc(C(F)(F)F)c2)CC1	none
O=C(C1=C[C@@H](c2ccc3c(c2)Cc2ccccc2-3)C[C@@H](OCCCCO)O1)N1CCN(Cc2ccc3c(c2)OCO3)CC1	none (no result: mut p53 react)
C=C(CCCCCCCC(=O)O)C(=O)OC	none (no result: mut p53 react)
Clc1ccc(SCc2csc(-c3ccsc3)n2)cc1	mut p53 react 60.8 (no result: STK33 inh)
Cc1cc(Oc2ccccc2)nc(SCC(=O)Nc2ccc(Cl)cc2Cl)n1	none
COc1ccccc1CNC(=O)c1cc2ccccc2oc1=O	mut p53 react 87.9
O=C(COc1ccc([N+](=O)[O-])cc1)Nc1cccc(NC(=O)c2ccccc2Cl)c1	none
COc1ccc(C#Cc2ccc3c(c2)[C@]2(C(=O)N3)[C@H](C(=O)N3CCCCCCC3)[C@H]3C(=O)O[C@H](c4ccccc4)[C@H](c4ccccc4)N3[C@@H]2c2ccccc2OCCO)cc1	STK33 inh 30 (no result: ID4 binder, mut p53 react)
O=C(CC1(O)C(=O)N(Cc2cccc3ccccc23)c2ccccc21)c1ccco1 (configuration not stated)	none
CCN1CCN(c2oc(COc3ccccc3C)nc2C#N)CC1	none (no result: STK33 inh)
CO/N=[N+](\[O-])N1CCCC(C(N)=O)C1 (configuration not stated)	none (no result: STK33 inh, mut p53 react)
Cc1ccc(C2CC(=O)c3cnc(NCCN4CCOCC4)nc3C2)cc1 (configuration not stated)	none
CCCCC/C=C\C/C=C\CCCCCCCC(=O)O	none (no result: ID4 binder, mut p53 react)
CNC[C@@H]1Oc2ccc(NS(=O)(=O)c3ccccc3)cc2CC(=O)N([C@@H](C)CO)C[C@H]1C	ID4 binder active (no result: STK33 inh)
Cc1ccc(NC(=O)c2ccc(OC(=O)CCN3C(=O)c4ccccc4C3=O)cc2)cc1	mut p53 react 102.1
Cc1ccc(S(=O)(=O)Nc2c(C)[nH]c(=O)[nH]c2=O)cc1C	ID4 binder active
Cc1ccc2c(c1)c1c(n2CC(O)CN2CCOCC2)C(=O)CCC1 (configuration not stated)	none
CCC(C)[C@@H](CO[C@@H](Cc1ccccc1)C(=O)N[C@@H](CCS(C)(=O)=O)C(=O)OC(C)C)NC[C@@H](N)CS (some centres not stated)	none
CCOC(=O)/C=C/c1ccccc1OC	none (no result: STK33 inh, mut p53 react)
O=C(O)[C@H]1O[C@@H](Oc2c(-c3ccc(O)cc3)oc3cc(O)cc(O)c3c2=O)[C@H](O)[C@@H](O)[C@@H]1O	none (no result: ID4 binder, STK33 inh)
O=C1O[C@H](c2ccccc2)[C@H](c2ccccc2)N2[C@H]1[C@@H](C(=O)N1CCN(c3ncccn3)CC1)[C@]1(C(=O)Nc3ccc(C#CC4(O)CCCCCC4)cc31)[C@H]2c1ccccc1OCCO	none (no result: ID4 binder, mut p53 react)
O=C(CCc1ccc(O)cc1)CC(CCc1ccc(O)cc1)O[C@@H]1OC[C@@H](O)[C@H](O)[C@H]1O (some centres not stated)	none
COc1cc(/C=C2\Oc3cc(O)cc(O)c3C2=O)cc(OC)c1O	STK33 inh 88.5 (no result: ID4 binder, mut p53 react)
O=C(CSc1nc(-c2ccccc2)cc(-c2ccccc2)n1)Nc1cccc([N+](=O)[O-])c1	none
CNC[C@@H]1Oc2ccc(NS(=O)(=O)c3cccs3)cc2CC(=O)N([C@H](C)CO)C[C@@H]1C	none
Cn1cnnc1SCC(=O)c1ccc2c(c1)OCCO2	none
COc1ccc(NC(=O)c2ccco2)c(NC(=O)CSc2ccc(Cl)cc2)c1	none

Bioassay records (PubChem)
